In the library only some 2.4% were active in any assay of this set; here they are far more common.
D2 antag = antagonizes the human D2 dopamine receptor; P14416; HEK293 TREx D2 cells, calcium flux, dopamine EC80; inhibition, % at 10 µM; 2% of 340,000 active; in the data active means inhibition above about 30%; inactive means below that, where a call was filed
Target sequence (P14416 whole entry, looked up): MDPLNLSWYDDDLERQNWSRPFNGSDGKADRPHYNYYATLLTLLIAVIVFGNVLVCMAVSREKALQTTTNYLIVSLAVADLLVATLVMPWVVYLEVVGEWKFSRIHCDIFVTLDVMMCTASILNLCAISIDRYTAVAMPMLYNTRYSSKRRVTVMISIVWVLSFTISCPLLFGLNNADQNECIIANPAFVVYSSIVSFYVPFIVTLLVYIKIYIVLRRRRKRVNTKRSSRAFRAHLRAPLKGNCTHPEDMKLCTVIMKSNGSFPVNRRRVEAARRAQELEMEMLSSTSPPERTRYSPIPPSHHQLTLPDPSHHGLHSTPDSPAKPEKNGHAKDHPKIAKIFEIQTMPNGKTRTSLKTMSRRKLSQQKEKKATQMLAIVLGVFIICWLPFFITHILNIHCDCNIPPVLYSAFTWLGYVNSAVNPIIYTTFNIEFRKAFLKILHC
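Inhibition of EC80 dopamine-driven calcium flux, recorded kinetically, defines activity here; cells are a tetracycline-induced HEK293 T-REx line expressing force-coupled D2.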
D2 PAM-1 = D2 dopamine receptor (human) potentiation. potentiation, % at 10 µM. HEK293 T-REx D2, calcium flux, EC20 dopamine potentiation. AID 485347. P14416. 0.34% of 340,000 active;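 active means potentiation over 3 SD above the plate norm, cut at about 30% in these data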
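Cells plated with tetracycline inducer and held overnight at 30 C; calcium dye loaded 30–90 min at room temperature; baseline taken, compound added and read 180 s; EC20 dopamine then added and read 180 s.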
D2 ag-1 = agonists of human D2 dopamine receptor (beta-arrestin) | P14416 | DiscoveRx PathHunter D2 beta-arrestin, luminescence, 90 min; 100% = 57 uM dopamine signal | activation, % (no concentration beside the values) | 0.084% of 360,000 active; in the data active means activation above about 40%; inconclusive means between about 15% and that limit
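DiscoveRx PathHunter D2 beta-arrestin cells (2,100/well) attached overnight, then compound-stimulated 90 min at 37 C in HBSS/10 mM HEPES/0.1% Tween-20 buffer; beta-galactosidase complementation read by luminescence after 1 h at ambient temperature. Dopamine 57 uM final (EC100) as control.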
D2 ag-2 = D2 dopamine receptor (human) agonism; P14416; HEK293 T-REx D2 cells, calcium flux agonist mode; activation, % at 2 µM; 0.53% of 340,000 active; AID 485358;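 active means activation over 3 SD above normal in the single-dose calcium agonist read, cut at about 30% in these data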
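Tetracycline-induced HEK293 T-REx cells with force-coupled D2 receptor, plated overnight at 30 C, loaded with no-wash calcium dye. After a 10 s baseline, compound was pin-added and calcium flux read kinetically for 180 s; calcium rises flagged agonists.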
D2 PAM-2 = human D2 receptor positive allosteric modulation. 0.23% of 360,000 active. AID 624464. P14416. DiscoveRx D2 beta-arrestin cells, luminescence, 90 min; 100% = 57 uM dopamine signal. potentiation, % (concentration not given with the values); in the data active means potentiation above about 50%; inconclusive means mostly about 30% to 49%
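D2 cells co-treated with compound plus 50 nM dopamine (EC20) for 90 min at 37 deg C to detect potentiation. Beta-arrestin recruitment was read as enzyme-fragment luminescence after 1 h at ambient temperature. Full response was set by 57 uM dopamine.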
Hits are given with their value; i = inactive; ? = inconclusive; nt = no result shown.

SMILES | D2 antag | D2 PAM-1 | D2 ag-1 | D2 ag-2 | D2 PAM-2
CN(C/C=C/c1ccccc1[N+](=O)[O-])Cc1ccccc1 | 57 | i | i | i | i
COc1cccc(NC(=O)CSC2=C(C#N)C(c3ccco3)C3=C(CCCC3=O)N2)c1 (centres undefined) | 37 | i | i | i | i
CC(=O)Nc1ccc(CN2CCN(c3cccc(C(F)(F)F)c3)CC2)cc1 | 43 | i | i | i | i
O=[N+]([O-])c1cc([N+](=O)[O-])c2n[nH]c(-c3ccccc3)c2c1 | i | i | i | i | i
COC(=O)c1[nH]c2cccc(OC)c2c1NC(=O)CCN1CCN(c2ccccc2F)CC1 | 74 | i | nt | 44 | nt
COc1cc(NC(=O)CC2C(=O)N(c3ccc(Cl)cc3)C(=O)N2Cc2cccs2)cc(OC)c1 (centres undefined) | nt | i | nt | i | nt
CCOC(=O)C1CCC(CN(Cc2c(Cl)cccc2Cl)S(=O)(=O)c2ccc(F)cc2)CC1 (centres undefined) | nt | i | nt | i | nt
CCCCN(C)C(=O)c1ccc(S(=O)(=O)N2CCOCC2)cc1 | 33 | i | i | i | i
O=C(c1ccc(NS(=O)(=O)c2ccc(F)cc2)cc1)N1CCC1 | 41.8 | i | i | i | i
COc1c2c(cc3oc(=O)ccc13)OC(C)(C)C=C2 | 33.4 | i | i | i | i
COc1ccccc1NC(=O)Cn1c(=O)c(CNc2ccccc2)cc2cc(OC)c(OC)cc21 | nt | i | nt | i | nt
Cc1cccc(NC(=O)CN(C)CC(=O)NC(c2ccccc2)c2ccccc2)c1C | 33 | i | i | i | i
N/C(=N\OC(=O)c1cccs1)c1cccnc1 | i | i | ? | i | ?
Cc1cc(=O)oc2cc(OCC(=O)NCc3ccco3)ccc12 | i | 35 | i | i | i
O=C(COc1cccc(C(F)(F)F)c1)NNC(=O)Cc1ccc(S(=O)(=O)N2CCOCC2)s1 | i | i | i | i | i
CC1CCN(C(=O)CSc2nnc(NC(=O)Nc3ccccc3)s2)CC1 | nt | i | nt | i | nt
O=C(C1=C(O)C(=O)N(c2nc3ccc(Cl)cc3s2)C1c1ccco1)c1ccco1 (centres undefined) | i | i | i | i | i
Cc1cccc(Cn2c(CNS(=O)(=O)c3ccc(Cl)s3)nc3cccnc32)c1 | nt | i | nt | i | nt
COc1ccc(Cl)cc1NC(=O)CN(C)C(=O)CCC(=O)c1cc(C)sc1C | 62 | i | i | i | i
CSc1cccc(NC(=O)C2CCCN(S(=O)(=O)c3cnc[nH]3)C2)c1 (centres undefined) | 31 | i | i | i | i
Cc1cc(C)c(C)c(OCc2nc(-c3cccnc3)no2)c1 | i | 33 | i | i | i
CC(C)c1ccc(NC(=O)c2ccc(=O)n(Cc3ccccc3)c2)cc1 | nt | i | nt | i | nt
Clc1cccc(-n2ncc3c(NC4CCCCC4)ncnc32)c1 | nt | i | nt | i | nt
CCCNC(=O)COC(=O)c1ccc(N2CCCC2)c([N+](=O)[O-])c1 | i | i | i | i | i
COc1ccc(/C(N)=N/OC(=O)c2ccc([N+](=O)[O-])c(C)c2)cc1OC | i | i | i | i | i
SMILES | D2 antag | D2 PAM-1 | D2 ag-1 | D2 ag-2 | D2 PAM-2
COc1ccccc1Nc1nn2c(=O)c3ccc(C(=O)NCCc4ccccc4)cc3nc2s1 | nt | i | nt | i | nt
COc1ccc(NC(=O)c2ccc3c(=O)n4nc(Nc5cccc(Cl)c5C)sc4nc3c2)cc1 | nt | i | nt | i | nt
CCCSc1ccc([C@@H]2[C@@H]3C(=O)N(C)C(=O)[C@@H]3[C@]3(C(=O)OC)CCCCN23)cc1OC | 35 | i | i | i | i
Cc1ccc2nc3sc(C(=O)Nc4ccc(F)cc4)cc3cc2c1 | nt | i | nt | i | nt
CC1C(=O)N2CCCc3cc(S(=O)(=O)NCCc4ccccc4)cc1c32 (centres undefined) | i | 43 | i | i | i
CCn1cc(C(=O)OCC(=O)c2cc(C)n(-c3cccc(C(F)(F)F)c3)c2C)c(=O)c2ccc(C)nc21 | i | 31 | i | i | i
O=C(CCN1C(=O)c2ccccc2S1(=O)=O)N1CCN(c2ccc(F)cc2)CC1 | 32.8 | i | i | i | i
CCOc1ccc(NC(=O)N2CCN(S(=O)(=O)c3ccc4c(ccn4C)c3)CC2)cc1 | nt | i | nt | i | nt
COc1cccc(CCNc2ncnc3c2nnn3C)c1 | nt | i | nt | i | nt
CCOC(=O)C1CCCCN1C(=O)CCc1c(C)nc2cc(-c3ccccc3)nn2c1C (centres undefined) | 33 | i | i | i | i
CCCCN1C(=O)C(O)(CC(=O)c2ccccc2OC)c2ccccc21 (centres undefined) | 33 | i | i | i | i
COc1ccc(CN2C3CCCC2CC(NC(=O)Nc2cccc(C)c2)C3)cc1 (centres undefined) | i | i | i | i | i
CC(C)(C)c1ccc(C(=O)N2CCN(Cc3ccccc3)CC2)cc1 | i | i | i | i | i

Assay outcomes as filed in PubChem.
